Structures are written as SMILES. About 83,000 compounds went through this panel and 20% of them were active in at least one assay; those are over-represented in the sample as a whole.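 Growth was measured after 48 h exposure to one concentration of compound in 96-well plates. Values under 10 count as active.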 A number with no mark means an inactive call. Calls of active or inactive are those of the source.

In one assay the test system is MCF7 breast. The experiment in a line: NCI-60 one-dose screen, 48 h (100 = growth as untreated, 0 = no growth, -100 = all killed). The settings on record: 10 µM unless noted.
For `CSc1nsc(N)n1`, the growth was 95.8%.

Turning to `ON1CCCC1`, the growth was 95%.

Consider `CC(C)(C)CC1(C)NC(=O)NC1=O` (configuration not stated), for which the growth was 100%.

With `CC(=O)O[C@H]1CC[C@]2(C)C3=C(C(=O)C[C@H]2C1(C)C)[C@]1(C)CC[C@H]([C@H](C)CCC(=O)O)[C@@]1(C)CC3=O`, the growth is 89.6%.

With `COc1cccc(C(=O)NNC(=O)c2cccc3ccccc23)c1`, the growth was 109%.

Take `Cc1c(-c2ccc(C3CCCCC3)cc2)nc2ccc(F)cc2c1C(=O)O`: the growth was 27%.

As to `Cc1onc(-c2c(F)cccc2Cl)c1-c1ncc(-c2ccc(Br)cc2)o1`, the growth was 20.9%.

With `CC(=O)/C(C)=N\OC(=O)Nc1ccccc1`, the growth was 93.5%.

As for `O=C(O)c1cc(I)ccc1O`, the growth is 95.7%.

On to `O=C(OC1CCCC1)c1ccccc1Cl`, for which the growth was 96.2%.

Turning to `COC(=O)c1ccccc1C(=O)c1c(C)cc(C)cc1C`, the growth is 102%.

As for `CCCCOC(=O)c1ccc(NC(=O)CCl)cc1`, the growth was 22.8%.

Regarding `CCOC(=O)/C(O)=C(\C=N\C(=S)Nc1ccc(Cl)c(Cl)c1)C(=O)OCC`, the growth was 81%.

Turning to `Cc1ccccc1CC(N)C(=O)O` (configuration not stated), the growth is 104%.

For `CC1(C)OC2C(CO)OC(n3ccc(=O)[nH]c3=O)C2O1` (configuration not stated), the growth was 97.7%.

With `ClCC(Cl)[C@@H]1CC2C=CC1C2` (some centres not stated), the growth was 98.1%.

As for `O=C(CCl)Nc1ccccc1SCc1cc(Cl)cc2c1OCOC2`, the growth was 55.6%.

Consider `CCCCN(C(=O)CC)c1ccccc1`, for which the growth was 100%.

The subject of the next assay is HCT-116 colon. The description is as above. To be noted: 10 µM unless noted.
Regarding `NC(CCl)=NCC12CC3CC(CC(C3)C1)C2`, the growth was -69.2% (active).

As to `C=CCc1cc(OC)c(O)c(OC)c1`, the growth was 92.6%.

Regarding `O=C(O)CC1=CCCCC1`, the growth was 104%.

As to `COC(=O)C1=C(C)C(=O)CC1`, the growth was 103%.

In the case of `O=C(c1cccc(C(=O)c2ccc3c4c(cccc24)C(=O)N(c2ccccc2)C3=O)c1)c1ccc2c3c(cccc13)C(=O)N(c1ccccc1)C2=O`, the growth was 93.9%.

Take `O=c1n(CC2CO2)c(=O)n(CC2CO2)n1CC1CO1` (configuration not stated): the growth was 57.7%.

Turning to `CCCC1OC(c2ccco2)OCC1CC` (configuration not stated), the growth is 99%.

In the case of `COc1cc2c(c(OC)c1OC)-c1ccc(SC)c(=O)cc1[C@@H](NC1OC(CO)C(O)C(O)C1O)CC2` (some centres not stated), the growth is 9.89% (active).

`ClCC(Cl)C1CCC(Cl)C(Cl)C1` (configuration not stated): the growth is 95.6%.

Turning to `O=C(O)c1c[nH]c2ccccc2c1=O`, the growth was 95%.

In the case of `O=C(O)c1cccc(-n2ncc(Cl)c(Cl)c2=O)c1`, the growth is 105%.

Take `S=c1nc2[nH]c3ccccc3c2n[nH]1`: the growth was 96.4%.

As for `NCCCN1CCCC1=O`, the growth was 107%.

Regarding `O=S(=O)(O)c1cccc2cccnc12`, the growth is 100%.

Turning to `CC(=O)OCC1CCC(COC(C)=O)CC1` (configuration not stated), the growth is 103%.

For the molecule `CC1CCC(C(C)(C)[N+](C)(C)C)CC1` (configuration not stated), the growth is 98.4%.

Regarding `O=C(CCCl)OCCOc1ccccc1`, the growth is 118%.

As to `CC(=O)Nc1ccc(/C=C2\SC(=S)N(/C=C(\C(C)=O)C(N)=O)C2=O)cc1`, the growth was 92.2%.

Consider `CC(=O)Nc1ccc(O)c(C)c1`, for which the growth is 99.1%.

As for `CSc1nsc(N)n1`, the growth was 104%.

As for `ON1CCCC1`, the growth was 97.4%.

In the case of `CC(C)(C)CC1(C)NC(=O)NC1=O` (configuration not stated), the growth is 101%.

Turning to `CC(=O)O[C@H]1CC[C@]2(C)C3=C(C(=O)C[C@H]2C1(C)C)[C@]1(C)CC[C@H]([C@H](C)CCC(=O)O)[C@@]1(C)CC3=O`, the growth was 99.2%.

With `COc1cccc(C(=O)NNC(=O)c2cccc3ccccc23)c1`, the growth is 108%.

As to `Cc1c(-c2ccc(C3CCCCC3)cc2)nc2ccc(F)cc2c1C(=O)O`, the growth is 24.8%.

In the case of `Cc1onc(-c2c(F)cccc2Cl)c1-c1ncc(-c2ccc(Br)cc2)o1`, the growth is 17.8%.

As for `CC(=O)/C(C)=N\OC(=O)Nc1ccccc1`, the growth is 102%.

Turning to `O=C(O)c1cc(I)ccc1O`, the growth is 111%.

Regarding `O=C(OC1CCCC1)c1ccccc1Cl`, the growth was 98.7%.

As for `COC(=O)c1ccccc1C(=O)c1c(C)cc(C)cc1C`, the growth is 99.7%.

As to `CCCCOC(=O)c1ccc(NC(=O)CCl)cc1`, the growth was 4.07% (active).

As to `CCOC(=O)/C(O)=C(\C=N\C(=S)Nc1ccc(Cl)c(Cl)c1)C(=O)OCC`, the growth was 101%.

Take `Cc1ccccc1CC(N)C(=O)O` (configuration not stated): the growth is 106%.

Regarding `CC1(C)OC2C(CO)OC(n3ccc(=O)[nH]c3=O)C2O1` (configuration not stated), the growth was 98.2%.

Take `ClCC(Cl)[C@@H]1CC2C=CC1C2` (some centres not stated): the growth is 98.4%.

As to `O=C(CCl)Nc1ccccc1SCc1cc(Cl)cc2c1OCOC2`, the growth is 78.9%.

In the case of `CCCCN(C(=O)CC)c1ccccc1`, the growth is 99.8%.

The subject of a further assay is HCC-2998 colon. Described as above. The settings on record: 10 µM unless noted.
With `NC(CCl)=NCC12CC3CC(CC(C3)C1)C2`, the growth was -17.9% (active).

As for `C=CCc1cc(OC)c(O)c(OC)c1`, the growth was 102%.

For the molecule `O=C(O)CC1=CCCCC1`, the growth was 94.3%.

For the molecule `COC(=O)C1=C(C)C(=O)CC1`, the growth was 116%.

Turning to `O=C(c1cccc(C(=O)c2ccc3c4c(cccc24)C(=O)N(c2ccccc2)C3=O)c1)c1ccc2c3c(cccc13)C(=O)N(c1ccccc1)C2=O`, the growth is 114%.

With `O=c1n(CC2CO2)c(=O)n(CC2CO2)n1CC1CO1` (configuration not stated), the growth is 75.2%.

With `CCCC1OC(c2ccco2)OCC1CC` (configuration not stated), the growth was 101%.

Take `COc1cc2c(c(OC)c1OC)-c1ccc(SC)c(=O)cc1[C@@H](NC1OC(CO)C(O)C(O)C1O)CC2` (some centres not stated): the growth is -4.3% (active).

As for `ClCC(Cl)C1CCC(Cl)C(Cl)C1` (configuration not stated), the growth is 101%.

As to `O=C(O)c1c[nH]c2ccccc2c1=O`, the growth was 102%.

Turning to `O=C(O)c1cccc(-n2ncc(Cl)c(Cl)c2=O)c1`, the growth is 108%.

Take `S=c1nc2[nH]c3ccccc3c2n[nH]1`: the growth is 102%.

With `NCCCN1CCCC1=O`, the growth was 100%.

Turning to `O=S(=O)(O)c1cccc2cccnc12`, the growth was 103%.

For `CC(=O)OCC1CCC(COC(C)=O)CC1` (configuration not stated), the growth is 91.5%.

Turning to `CC1CCC(C(C)(C)[N+](C)(C)C)CC1` (configuration not stated), the growth is 93.7%.

With `O=C(CCCl)OCCOc1ccccc1`, the growth is 108%.

For the molecule `CC(=O)Nc1ccc(/C=C2\SC(=S)N(/C=C(\C(C)=O)C(N)=O)C2=O)cc1`, the growth is 94.4%.

For `CC(=O)Nc1ccc(O)c(C)c1`, the growth was 106%.

`CSc1nsc(N)n1`: the growth is 106%.

As for `ON1CCCC1`, the growth is 98.8%.

In the case of `CC(C)(C)CC1(C)NC(=O)NC1=O` (configuration not stated), the growth is 113%.

Consider `CC(=O)O[C@H]1CC[C@]2(C)C3=C(C(=O)C[C@H]2C1(C)C)[C@]1(C)CC[C@H]([C@H](C)CCC(=O)O)[C@@]1(C)CC3=O`, for which the growth was 102%.

Regarding `COc1cccc(C(=O)NNC(=O)c2cccc3ccccc23)c1`, the growth was 102%.

For `Cc1c(-c2ccc(C3CCCCC3)cc2)nc2ccc(F)cc2c1C(=O)O`, the growth was 49.9%.

As to `Cc1onc(-c2c(F)cccc2Cl)c1-c1ncc(-c2ccc(Br)cc2)o1`, the growth is 58.6%.

Take `CC(=O)/C(C)=N\OC(=O)Nc1ccccc1`: the growth was 94.7%.

`O=C(O)c1cc(I)ccc1O`: the growth is 95.1%.

Take `O=C(OC1CCCC1)c1ccccc1Cl`: the growth was 103%.

In the case of `COC(=O)c1ccccc1C(=O)c1c(C)cc(C)cc1C`, the growth was 94.4%.

`CCCCOC(=O)c1ccc(NC(=O)CCl)cc1`: the growth was 101%.

As for `CCOC(=O)/C(O)=C(\C=N\C(=S)Nc1ccc(Cl)c(Cl)c1)C(=O)OCC`, the growth is 87.9%.

As for `Cc1ccccc1CC(N)C(=O)O` (configuration not stated), the growth is 117%.

Turning to `CC1(C)OC2C(CO)OC(n3ccc(=O)[nH]c3=O)C2O1` (configuration not stated), the growth is 102%.

With `ClCC(Cl)[C@@H]1CC2C=CC1C2` (some centres not stated), the growth was 118%.

In the case of `O=C(CCl)Nc1ccccc1SCc1cc(Cl)cc2c1OCOC2`, the growth is 99.1%.

`CCCCN(C(=O)CC)c1ccccc1`: the growth is 112%.

For the origin of these results see PubChem BioAssay (NCI).
